Source: PubChem BioAssay AID493244 (The Scripps Research Institute Molecular Screening Center, 2011)
The campaign covered roughly 340,000 compounds. About 390 (0.11%) were called active. What follows is part of a selection rich in actives, with near analogues and random picks from the rest. Unmarked numbers belong to inactive results.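 Rule for the calls: active = inhibition above the mean inhibition of all tested compounds plus 3 SD (cut at about 17% in these data); inactive = the rest.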

target: Troponin I, cardiac muscle (Homo sapiens) + Troponin T, cardiac muscle (Homo sapiens) + Troponin C, slow skeletal and cardiac muscles (Homo sapiens) (UniProt P19429+P45379+P63316); assay: cardiac RTF calcium sensitivity inhibitors, primary screen, biochemical, IANBD-TnC fluorescence, EC70 calcium (AID 493244); settings: IANBD-labeled cardiac RTF, Ca2+ fluorescence; at 7.15 µM; active compounds read high;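 note: assay run at fixed EC70 calcium of 1.6 mM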

| SMILES | inhibition |
| --- | --- |
| Cc1oc2cc(Br)c(O)c(Br)c2c1C(=O)c1ccccc1 | -3.49% |
| COC(=O)CN(c1cccc(C(C)=O)c1)S(C)(=O)=O | -2.17% |
| O=c1oc2ccc(C#CC3(O)CCCCC3)cc2cc1-n1cc(-c2ccsc2)nn1 | 3.02% |
| O=C1N=C2SCCN2/C1=C\c1c(Cl)cccc1Cl | -0.73% |
| O=C(C[n+]1cc(-c2ccc(Cl)c(Cl)c2)n2c1CCC2)c1cccs1 | 0.83% |
| Cc1ccc(S(=O)(=O)Cn2nnnc2CN2CCN(Cc3ccc4c(c3)OCO4)CC2)cc1 | -16.1% |
| O=C(COC(=O)c1ccccc1Cl)NC1CCCCCCC1 | 3.26% |
| CC(C)CC(=O)c1c[nH]c(C(=O)NCc2ccccc2)c1 | -10.5% |
| N=c1n(Cc2ccc(Cl)cc2)c2ccccc2n1CC(O)c1ccco1 (stereo not drawn) | -16.9% |
| C/C(=N\NC(=O)COc1ccc(C)cc1[N+](=O)[O-])c1ccc2c(c1)OCCO2 | -7.39% |
| N#CCCn1ncc2ccccc21 | -17% |
| COc1cccc(N(CC(=O)NC2CCCCCC2)S(=O)(=O)c2ccccc2)c1 | -9.96% |
| O=C(Nc1ccc(Br)cc1F)C1CC(=O)N(C2CCCCC2)C1 (stereo not drawn) | -4.05% |
| Cc1csc(/N=C/N(C)C)c1C#N | 5.98% |
| COc1cc(OC)cc(C(=O)NCC(=O)OCc2csc(-c3ccccc3)n2)c1 | 17.6% (active) |
| CCOC(=O)c1nnn2c1nc(N1CCN(c3ccccc3)CC1)c1ccccc12 | -5.69% |
| O=C(O)CCCCOn1ccnc1 | -6.34% |
| COc1ccc(C(CNC(=O)c2cc(S(=O)(=O)Nc3cccc(C)c3)ccc2C)N2CCCC2)cc1 (stereo not drawn) | -1.95% |
| O=C(c1cccc(F)c1)N1CCN(c2ccc([N+](=O)[O-])c3cccnc23)CC1 | 12.4% |
| Cc1ccc2c(c1)C1C[N+](C)(CC(=O)c3ccccc3)CCC1N2C(=O)c1ccccc1Cl (stereo not drawn) | -13.7% |
| Cc1ccc(-c2c[n+](=O)c3c(n2[O-])CCC3)cc1 | -7.98% |
| Cn1c(N)cc(=O)n(C)c1=S | 1.39% |

| SMILES | inhibition |
| --- | --- |
| Cc1cc(C)cc(N(CC(=O)NC2CCCC2)C(=O)CCC(=O)Nc2cc(C)on2)c1 | -4.35% |
| COc1ccc(C(F)(F)F)cc1N/C=C\c1nnnn1-c1ccc(C)cc1 | -1.14% |
| CCCCN(C(=O)CSCc1ccc(C)cc1)c1c(N)n(Cc2ccccc2)c(=O)[nH]c1=O | -2.92% |
| CCCCOc1ccc(C(=O)NCC(=O)OCC(=O)N2CCN(S(=O)(=O)c3ccc(C)cc3C)CC2)cc1 | -7.59% |
| O=C(O[C@@H]1[C@H](Cc2ccccc2)NS(=O)(=O)[C@H]2C[C@@H]3C=C[C@]12O3)c1ccccc1Br | -4.49% |
| C=CCC1(C(=O)N(C)Cc2ccccc2)CCN(C(=O)OC(C)(C)C)CC1 | -8.43% |
| Cc1ccc2c(c1)N(CC(=O)N1CCCC(C)C1)C(=O)CO2 (stereo not drawn) | -10.6% |
| CN(CCCC(=O)Nc1nccs1)S(=O)(=O)c1ccc(Cl)cc1 | -8.75% |
| Cc1nc(-c2ccccc2)sc1-c1nnc(C2CC2)o1 | -8.96% |
| COc1ccc(NC(=O)NCc2ccc3c(c2)OCO3)c(OC)c1 | -6.62% |
| COc1ccc(NS(=O)(=O)c2cc(NC(=O)COc3ccccc3F)ccc2OC)cc1 | -0.92% |
| CCS(=O)(=O)c1ccc(-c2cccc(NC(=O)c3ccc(Br)o3)c2)nn1 | 9.7% |
| NS(=O)(=O)c1cccc(NC(=O)CC23CC4CC(CC(Br)(C4)C2)C3)c1 | -5.43% |
| O=c1ccc2c(-c3ccccc3S(=O)(=O)O)c3ccc(O)c(O)c3oc-2c1O | 141% (active) |
| CCc1ccc(N2CC(C(=O)Nc3ccc(S(=O)(=O)Nc4nccs4)cc3)CC2=O)cc1 (stereo not drawn) | 10.1% |
| COc1ccc(S(=O)(=O)NC(C)c2ccccc2)cc1C(=O)N1CCCCC1 (stereo not drawn) | -3.2% |
| CCCCn1c(N)c(N(CC(C)C)C(=O)c2cccc(S(=O)(=O)N3CC(C)OC(C)C3)c2)c(=O)[nH]c1=O (stereo not drawn) | -3.78% |
| CSc1ncnc2c1ncn2CC(=O)C1CCC2C3CCC4=CC(=O)CCC4(C)C3CCC12C (stereo not drawn) | -3.91% |
| NC1=NC(c2ccc([N+](=O)[O-])cc2)N(c2ccc(F)cc2)C(N)=N1 (stereo not drawn) | 4.59% |
| CCN1C(=O)/C(=C2\SC(N3CCCCC3)=NC2=O)c2ccccc21 | -0.1% |
| CCOC(=O)C(C)Oc1cccc2c(=O)n(CC(=O)NCCc3ccc(OC)c(OC)c3)ccc12 (stereo not drawn) | -4.75% |
| Cc1ccc(CNC(=O)Cc2cn(C)c3ccccc23)cc1 | -0.42% |

| SMILES | inhibition |
| --- | --- |
| O=C1C=C(c2ccc(Cl)cc2)C(=O)N1Nc1ccccc1 | -3.83% |
| COc1cc(OC)c2c(c1)OC(=O)CC2c1cc(OC)c(OC)c(OC)c1 (stereo not drawn) | -1.64% |
| CN(c1ccccc1)S(=O)(=O)c1cccc(NC(=O)Cc2ccc(Cl)cc2)c1 | 11.1% |
| CC1(c2ccc3ccccc3c2)NC(=O)NC1=O (stereo not drawn) | -8.57% |
| CCC(C)CN1CCC(CO)(Cc2ccccc2Cl)CC1 (stereo not drawn) | 2.96% |
| Cc1ccc(S(=O)(=O)N2CC(O)C[C@H]2C(=O)OCC(=O)Nc2ccc(N3CCOCC3)cc2)cc1C (stereo partly drawn) | -9.94% |
| Cc1cccc(N(C(=O)Cc2cccs2)C(C(=O)NC2CCCC2)c2ccsc2)c1 (stereo not drawn) | 18.7% (active) |
| COc1cccc2cc(C(=O)NCc3ccc(C)cc3)c(=N)oc12 | 0.64% |
| COc1cccc(CNC(=O)C(=O)NCCC2CCCCN2S(=O)(=O)c2ccc(C)cc2)c1 (stereo not drawn) | 18.4% (active) |
| CC(C)(C)c1ccc(C(CC(=O)O)NS(=O)(=O)Cc2ccccc2)cc1 (stereo not drawn) | -9.83% |
| COc1ccc(C(=O)NC2CC2)cc1OC1CCN(C/C=C/c2ccccc2)CC1 | 0.64% |
| COc1ccc(C(C#N)(CC(=O)O)c2cnccn2)cc1OC (stereo not drawn) | 2.97% |
| CSCC[C@H](NC(=O)N1CCn2c1nc1ccccc12)C(=O)NC1CCCCC1 | -6.71% |
| O=C(CNC(=O)C12CC3CC(CC(C3)C1)C2)OCC(=O)N1CCCCC1 | -10.1% |
| O=C(NCc1ccccc1Cl)C1CCC(CNc2c(N3CCCCC3)c(=O)c2=O)CC1 (stereo not drawn) | -11.6% |
| Cc1cc(NC(=O)CCC(=O)N(CC(=O)NC2CCCC2)c2ccc(F)cc2)no1 | -0.21% |
| Cc1ccc(OC(=O)CCC(=O)Nc2ccc(Br)cc2)cc1 | -3.9% |
| O=C(NCCC1CCCCN1S(=O)(=O)c1ccc(Cl)cc1)C(=O)NCc1ccco1 (stereo not drawn) | -6.03% |
| Cc1ccc2c(c1)N(CC(=O)N1CCC(O)CC1)C(=O)CO2 | 6.2% |
| O=S(=O)(Nc1ccc2nc(N3CCOCC3)sc2c1)c1ccccc1 | -15.4% |
| COc1ccc2c(c1)cc1n2CCN=C1NN | -7.01% |
| CC(NC(=O)COC(=O)C1CCN(S(=O)(=O)c2ccccc2C(F)(F)F)CC1)c1ccccc1 (stereo not drawn) | -5.89% |

| SMILES | inhibition |
| --- | --- |
| CC(=O)c1nn(-c2cccc(C(F)(F)F)c2)c(=O)[nH]c1=O | -1.11% |
| Cc1cc(C(=O)Nc2ccc(C)c(S(=O)(=O)N3CCOCC3)c2)c2ccccc2n1 | 5.27% |
| COc1ccc2oc(N)nc2c1 | 1.17% |
| Cc1ccc(CSc2ccc(S(=O)(=O)N3CCCCC3)cn2)cc1 | -3.54% |
| CCN(CC(=O)Nc1c(F)cccc1F)C(=O)c1ccc(-c2ccc(C(C)=O)cc2)o1 | 1.58% |
| Cc1cc(C)c2nc(SCC(=O)N(C)C3CCS(=O)(=O)C3)cc(C)c2c1 (stereo not drawn) | -11.7% |
| COc1ccc(CSc2nnnn2-c2ccc(O)cc2)cc1F | -11.7% |
| COc1ccccc1S(=O)(=O)NCc1ccc(C(=O)N(C)Cc2ccc(F)cc2)cc1 | 4.86% |
| COc1cccc(NC(=S)C(C#N)=C2N(C)c3ccccc3N2C)c1 | -5.1% |
| CCOC(=O)C1Cn2c(nc3c(c2=O)C(C)(CC)Cc2ccccc2-3)S1 (stereo not drawn) | -5.87% |
| CC1CCCC(NC(=O)COC(=O)[C@@H]2CC(O)CN2S(=O)(=O)c2ccc3c(c2)OCCO3)C1C (stereo partly drawn) | 20.7% (active) |
| COc1ccc(CNC(=O)CN2C(=O)c3ccccc3S2(=O)=O)cc1 | -0.78% |
| Cc1nc2ccc(NC(=O)c3cccc(S(=O)(=O)N4CCOCC4)c3)cc2s1 | 7.38% |
| COc1ccc(CCNC(=O)COC(=O)c2ncc(Cl)c(Cl)c2Cl)cc1OC | 4.89% |
| Cc1nc2ccc(S(=O)(=O)NCC(=O)O)cc2s1 | -1.72% |
| O=S(=O)(c1ccccc1)c1nc(Cc2ccccc2)oc1N1CCOCC1 | -3.71% |
| COC(=O)c1cccc(N(CC(=O)NCC2CCCO2)C(=O)CCC(=O)Nc2cc(C)on2)c1 (stereo not drawn) | 17.2% (active) |
| Cc1c(Cl)c([N+](=O)[O-])nn1CC(=O)NCC1CCCO1 (stereo not drawn) | -4.95% |
| O=C(Nc1ccccc1)c1nnsc1S(=O)(=O)c1ccc(Cl)cc1 | -4.97% |
| COC(=O)c1ccc(COC(=O)CNC(=O)c2cccc(OC)c2)o1 | -10.2% |
| Cc1ccc(S(=O)(=O)N(CC(=O)Nc2cccc([N+](=O)[O-])c2)Cc2ccc(Cl)cc2)cc1 | 18.4% (active) |
| CC(C(=O)NC1CCCCC1)N1C(=O)c2cccc3cccc1c23 (stereo not drawn) | 5.31% |
